Measurements from article PMC7862700, “An all-to-all approach to the identification of sequence-specific readers for epigenetic DNA modifications on cytosine”.

Assays:
Test in all cases: DAPPL (digital affinity profiling via proximity ligation, sequencing); 10 mM Tris-HCl pH 7.5, 50 mM NaCl, 1 mM DTT, 4% glycerol, room temperature, 30 min; GST-TFs on glutathione beads, 16-mer random dsDNA library, 0.1% formaldehyde crosslink after washing; high values mean tight binding
FEV = molecular target: T1, FEV (Homo sapiens, UniProt Q99581 1-238); conditions: protein: recombinant; tags: N-terminal GST; dsDNA, one strand shown
T1 sequence: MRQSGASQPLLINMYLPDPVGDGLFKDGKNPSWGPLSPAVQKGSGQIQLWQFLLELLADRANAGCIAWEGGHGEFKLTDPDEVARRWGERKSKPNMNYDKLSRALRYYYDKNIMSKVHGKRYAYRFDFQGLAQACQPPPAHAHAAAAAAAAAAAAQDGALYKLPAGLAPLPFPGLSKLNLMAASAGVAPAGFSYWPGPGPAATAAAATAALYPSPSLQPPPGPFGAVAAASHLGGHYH
Procedure, shortened: (§1)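 Binding signal is given per hexamer as its read frequency for a factor divided by its frequency in the tag-only sample. GST-fused human transcription factors were expressed in yeast, captured on glutathione beads, barcoded with DNA and pooled with that sample, then incubated with 200 nmole of a 16-mer random double-stranded DNA library in Tris/NaCl/DTT/glycerol buffer for 30 min at room temperature. The pools were then washed, crosslinked, proximity-ligated, amplified by PCR and sequenced on an Illumina NextSeq500.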

ETV5 = ETV5 (Homo sapiens, UniProt P41161 1-510); conditions: protein: recombinant; tags: N-terminal GST; dsDNA, one strand shown
Procedure, shortened: as §1

HSF1 = HSF1 (Homo sapiens, UniProt Q00613 1-529); conditions: protein: recombinant; tags: N-terminal GST; chain copies: 3; dsDNA, one strand shown
Procedure, shortened: as §1

SPIC = molecular target: T2, SPIC (Homo sapiens, UniProt Q8N5J4 1-248); conditions: protein: recombinant; tags: N-terminal GST; dsDNA, one strand shown
T2 sequence: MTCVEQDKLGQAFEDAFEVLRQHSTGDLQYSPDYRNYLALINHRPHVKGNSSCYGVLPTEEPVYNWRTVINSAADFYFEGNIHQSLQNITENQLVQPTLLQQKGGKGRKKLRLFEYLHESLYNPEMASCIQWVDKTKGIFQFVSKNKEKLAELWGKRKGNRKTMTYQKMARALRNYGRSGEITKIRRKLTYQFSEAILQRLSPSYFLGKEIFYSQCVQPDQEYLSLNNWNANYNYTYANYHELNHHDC
Procedure, shortened: as §1

ELF4 = ELF4 (Homo sapiens, UniProt Q99607 1-663); conditions: protein: recombinant; tags: N-terminal GST; dsDNA, one strand shown
Procedure, shortened: as §1

ELK4 = molecular target: T3, ELK4 (Homo sapiens, UniProt P28324-2 1-405); conditions: protein: recombinant; tags: N-terminal GST; dsDNA, one strand shown
T3 sequence: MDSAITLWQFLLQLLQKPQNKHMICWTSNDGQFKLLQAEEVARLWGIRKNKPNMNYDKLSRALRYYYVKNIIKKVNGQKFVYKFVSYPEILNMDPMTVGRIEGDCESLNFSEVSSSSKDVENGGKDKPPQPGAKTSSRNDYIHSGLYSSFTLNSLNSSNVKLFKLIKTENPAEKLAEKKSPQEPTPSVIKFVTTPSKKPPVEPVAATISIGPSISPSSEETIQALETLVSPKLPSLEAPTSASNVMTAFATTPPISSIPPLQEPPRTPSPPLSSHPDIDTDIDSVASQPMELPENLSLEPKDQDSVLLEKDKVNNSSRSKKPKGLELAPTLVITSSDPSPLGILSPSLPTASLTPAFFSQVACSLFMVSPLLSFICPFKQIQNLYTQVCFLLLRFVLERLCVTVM
Procedure, shortened: as §1

ETV2 = molecular target: T4, ETV2 (Homo sapiens, UniProt O00321 1-342); conditions: protein: recombinant; tags: N-terminal GST; dsDNA, one strand shown
T4 sequence: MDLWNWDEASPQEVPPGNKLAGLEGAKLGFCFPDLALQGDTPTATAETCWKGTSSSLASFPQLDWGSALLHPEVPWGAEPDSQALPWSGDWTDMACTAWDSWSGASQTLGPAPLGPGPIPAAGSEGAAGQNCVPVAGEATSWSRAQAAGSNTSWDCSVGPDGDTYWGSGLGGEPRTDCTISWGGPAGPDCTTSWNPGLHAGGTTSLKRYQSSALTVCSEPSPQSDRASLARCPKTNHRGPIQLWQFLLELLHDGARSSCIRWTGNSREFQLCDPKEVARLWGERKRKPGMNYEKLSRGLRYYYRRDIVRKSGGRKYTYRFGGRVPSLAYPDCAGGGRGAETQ
Procedure, shortened: as §1

ELF3 = molecular target: T5, ELF3 (Homo sapiens, UniProt P78545 1-371); conditions: protein: recombinant; tags: N-terminal GST; dsDNA, one strand shown
T5 sequence: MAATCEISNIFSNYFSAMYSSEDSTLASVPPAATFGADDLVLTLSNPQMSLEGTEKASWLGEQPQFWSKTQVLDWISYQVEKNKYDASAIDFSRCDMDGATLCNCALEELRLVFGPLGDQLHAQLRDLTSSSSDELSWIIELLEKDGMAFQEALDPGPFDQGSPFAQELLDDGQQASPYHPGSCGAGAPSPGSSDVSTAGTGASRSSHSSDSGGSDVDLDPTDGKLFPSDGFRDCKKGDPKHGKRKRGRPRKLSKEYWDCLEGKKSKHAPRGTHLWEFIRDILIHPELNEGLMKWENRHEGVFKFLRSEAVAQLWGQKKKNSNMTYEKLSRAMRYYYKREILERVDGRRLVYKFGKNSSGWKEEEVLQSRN
Procedure, shortened: as §1

CRX = CRX (Homo sapiens, UniProt O43186 1-299); conditions: protein: recombinant; tags: N-terminal GST; dsDNA, one strand shown
Procedure, shortened: as §1

ETV1 = ETV1 (Homo sapiens, UniProt P50549 1-477); conditions: protein: recombinant; tags: N-terminal GST; dsDNA, one strand shown
Procedure, shortened: as §1

ERF = molecular target: T6, ERF (Homo sapiens, UniProt P50548 1-548); conditions: protein: recombinant; tags: N-terminal GST; dsDNA, one strand shown
T6 sequence: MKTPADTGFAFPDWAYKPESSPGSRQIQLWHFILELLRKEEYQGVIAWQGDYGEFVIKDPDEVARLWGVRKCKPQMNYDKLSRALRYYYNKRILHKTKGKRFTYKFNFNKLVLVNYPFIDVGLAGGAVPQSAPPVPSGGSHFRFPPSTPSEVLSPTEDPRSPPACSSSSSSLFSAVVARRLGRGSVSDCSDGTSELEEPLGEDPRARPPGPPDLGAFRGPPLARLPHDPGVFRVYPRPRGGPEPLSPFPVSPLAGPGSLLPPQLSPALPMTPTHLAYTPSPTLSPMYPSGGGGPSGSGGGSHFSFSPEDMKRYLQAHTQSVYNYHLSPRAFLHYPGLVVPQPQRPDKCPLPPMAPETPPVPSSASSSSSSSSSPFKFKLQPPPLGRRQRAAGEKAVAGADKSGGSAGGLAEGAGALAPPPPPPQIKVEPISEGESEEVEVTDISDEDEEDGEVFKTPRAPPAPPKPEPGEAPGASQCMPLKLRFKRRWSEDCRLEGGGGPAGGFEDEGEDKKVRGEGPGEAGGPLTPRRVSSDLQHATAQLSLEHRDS
Procedure, shortened: as §1

ETV3L = molecular target: T7, ETV3L (Homo sapiens, UniProt Q6ZN32 1-361); conditions: protein: recombinant; tags: N-terminal GST; dsDNA, one strand shown
T7 sequence: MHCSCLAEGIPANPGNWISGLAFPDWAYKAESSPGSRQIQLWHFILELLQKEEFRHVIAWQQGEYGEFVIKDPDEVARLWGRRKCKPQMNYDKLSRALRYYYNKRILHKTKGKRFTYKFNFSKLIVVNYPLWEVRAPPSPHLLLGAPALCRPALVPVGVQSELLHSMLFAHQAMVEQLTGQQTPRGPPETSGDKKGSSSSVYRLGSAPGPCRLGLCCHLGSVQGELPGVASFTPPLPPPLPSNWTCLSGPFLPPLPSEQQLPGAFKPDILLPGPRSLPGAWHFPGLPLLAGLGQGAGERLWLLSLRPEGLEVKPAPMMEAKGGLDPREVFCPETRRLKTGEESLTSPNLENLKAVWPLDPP
Procedure, shortened: as §1

ETS2 = molecular target: T8, ETS2 (Homo sapiens, UniProt P15036 1-469); conditions: protein: recombinant; tags: N-terminal GST; dsDNA, one strand shown
T8 sequence: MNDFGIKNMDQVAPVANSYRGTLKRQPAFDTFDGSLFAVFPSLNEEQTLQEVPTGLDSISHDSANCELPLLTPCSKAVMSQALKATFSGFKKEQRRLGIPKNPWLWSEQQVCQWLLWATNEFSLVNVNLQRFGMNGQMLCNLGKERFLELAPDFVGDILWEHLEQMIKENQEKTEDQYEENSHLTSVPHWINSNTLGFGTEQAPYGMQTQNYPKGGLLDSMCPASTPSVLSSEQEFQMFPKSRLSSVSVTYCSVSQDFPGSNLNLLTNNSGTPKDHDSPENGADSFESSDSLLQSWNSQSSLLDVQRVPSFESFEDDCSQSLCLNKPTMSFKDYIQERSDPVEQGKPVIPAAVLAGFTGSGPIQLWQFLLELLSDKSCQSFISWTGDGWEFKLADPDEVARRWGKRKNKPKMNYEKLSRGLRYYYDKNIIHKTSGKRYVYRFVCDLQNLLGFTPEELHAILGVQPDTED
Procedure, shortened: as §1

SPDEF = molecular target: T9, SPDEF (Homo sapiens, UniProt O95238 1-335); conditions: protein: recombinant; tags: N-terminal GST; dsDNA, one strand shown
T9 sequence: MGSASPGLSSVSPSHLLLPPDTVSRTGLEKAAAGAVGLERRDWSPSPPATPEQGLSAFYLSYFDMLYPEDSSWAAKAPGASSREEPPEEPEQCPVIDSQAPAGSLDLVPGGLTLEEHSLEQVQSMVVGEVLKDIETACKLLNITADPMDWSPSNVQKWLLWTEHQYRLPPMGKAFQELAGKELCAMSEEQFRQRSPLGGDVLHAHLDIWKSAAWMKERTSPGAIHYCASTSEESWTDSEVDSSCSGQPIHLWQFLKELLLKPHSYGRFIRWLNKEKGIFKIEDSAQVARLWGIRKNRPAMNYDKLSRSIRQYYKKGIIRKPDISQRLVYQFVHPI
Procedure, shortened: as §1

ETV7 = molecular target: T10, ETV7 (Homo sapiens, UniProt Q9Y603 1-341); conditions: protein: recombinant; tags: N-terminal GST; dsDNA, one strand shown
T10 sequence: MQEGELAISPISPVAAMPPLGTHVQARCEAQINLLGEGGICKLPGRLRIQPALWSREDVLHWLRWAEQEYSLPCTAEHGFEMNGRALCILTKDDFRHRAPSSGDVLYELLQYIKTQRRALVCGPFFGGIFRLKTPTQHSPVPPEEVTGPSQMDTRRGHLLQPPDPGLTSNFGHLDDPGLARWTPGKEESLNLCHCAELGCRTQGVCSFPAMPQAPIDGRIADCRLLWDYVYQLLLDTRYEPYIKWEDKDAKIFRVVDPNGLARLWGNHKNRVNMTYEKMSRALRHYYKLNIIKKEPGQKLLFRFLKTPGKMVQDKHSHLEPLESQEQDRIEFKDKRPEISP
Procedure, shortened: as §1

ELF5 = molecular target: T11, ELF5 (Homo sapiens, UniProt Q9UKW6-2 1-255); conditions: protein: recombinant; tags: N-terminal GST; dsDNA, one strand shown
T11 sequence: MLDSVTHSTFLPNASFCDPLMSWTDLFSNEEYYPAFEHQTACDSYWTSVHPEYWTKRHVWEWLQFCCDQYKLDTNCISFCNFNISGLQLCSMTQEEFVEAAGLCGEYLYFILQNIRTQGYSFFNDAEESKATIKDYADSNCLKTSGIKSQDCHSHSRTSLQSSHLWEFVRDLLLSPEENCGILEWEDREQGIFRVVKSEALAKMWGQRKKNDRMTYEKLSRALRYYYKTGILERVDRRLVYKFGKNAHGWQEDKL
Procedure, shortened: as §1

ETV3 = molecular target: T12, ETV3 (Homo sapiens, UniProt P41162-2 1-143); conditions: protein: recombinant; tags: N-terminal GST; dsDNA, one strand shown
T12 sequence: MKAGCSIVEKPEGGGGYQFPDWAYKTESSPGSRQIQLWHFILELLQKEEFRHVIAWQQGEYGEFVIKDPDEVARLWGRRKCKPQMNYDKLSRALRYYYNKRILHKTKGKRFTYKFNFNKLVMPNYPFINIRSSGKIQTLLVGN
Procedure, shortened: as §1

ETV6 = ETV6 (Homo sapiens, UniProt P41212 1-452); conditions: protein: recombinant; tags: N-terminal GST; dsDNA, one strand shown
Procedure, shortened: as §1

Chain of ELF4 (Q99607 whole entry): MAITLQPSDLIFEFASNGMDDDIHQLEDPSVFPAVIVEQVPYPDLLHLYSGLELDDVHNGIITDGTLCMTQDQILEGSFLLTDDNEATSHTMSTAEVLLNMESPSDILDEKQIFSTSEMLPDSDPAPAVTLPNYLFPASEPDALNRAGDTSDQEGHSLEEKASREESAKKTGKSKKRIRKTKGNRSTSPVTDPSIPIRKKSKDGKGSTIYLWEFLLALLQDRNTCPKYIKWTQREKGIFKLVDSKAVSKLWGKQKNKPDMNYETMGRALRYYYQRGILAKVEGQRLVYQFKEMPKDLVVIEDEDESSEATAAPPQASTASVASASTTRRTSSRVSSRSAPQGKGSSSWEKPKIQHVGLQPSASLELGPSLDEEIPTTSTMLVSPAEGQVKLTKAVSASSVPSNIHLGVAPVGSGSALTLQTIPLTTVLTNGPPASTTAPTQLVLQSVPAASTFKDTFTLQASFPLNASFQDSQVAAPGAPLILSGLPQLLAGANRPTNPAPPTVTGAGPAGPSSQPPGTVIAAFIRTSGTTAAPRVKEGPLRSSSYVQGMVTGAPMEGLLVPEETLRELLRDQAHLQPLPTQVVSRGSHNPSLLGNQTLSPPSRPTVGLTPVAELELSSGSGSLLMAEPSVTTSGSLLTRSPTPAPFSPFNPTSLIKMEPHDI
Chain of ETV1 (P50549 whole entry): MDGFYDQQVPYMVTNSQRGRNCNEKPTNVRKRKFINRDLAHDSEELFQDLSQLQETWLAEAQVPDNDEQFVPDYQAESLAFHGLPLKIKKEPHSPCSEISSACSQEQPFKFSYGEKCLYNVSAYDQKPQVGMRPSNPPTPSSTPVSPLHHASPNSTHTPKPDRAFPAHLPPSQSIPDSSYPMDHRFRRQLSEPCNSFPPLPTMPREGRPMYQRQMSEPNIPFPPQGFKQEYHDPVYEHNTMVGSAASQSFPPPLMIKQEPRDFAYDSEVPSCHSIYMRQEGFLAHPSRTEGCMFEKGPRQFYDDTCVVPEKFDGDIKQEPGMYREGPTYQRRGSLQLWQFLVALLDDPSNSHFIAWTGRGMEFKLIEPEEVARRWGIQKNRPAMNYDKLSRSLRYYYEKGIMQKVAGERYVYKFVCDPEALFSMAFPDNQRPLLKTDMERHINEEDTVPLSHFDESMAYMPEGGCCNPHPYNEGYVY
Chain of ETV6 (P41212 whole entry): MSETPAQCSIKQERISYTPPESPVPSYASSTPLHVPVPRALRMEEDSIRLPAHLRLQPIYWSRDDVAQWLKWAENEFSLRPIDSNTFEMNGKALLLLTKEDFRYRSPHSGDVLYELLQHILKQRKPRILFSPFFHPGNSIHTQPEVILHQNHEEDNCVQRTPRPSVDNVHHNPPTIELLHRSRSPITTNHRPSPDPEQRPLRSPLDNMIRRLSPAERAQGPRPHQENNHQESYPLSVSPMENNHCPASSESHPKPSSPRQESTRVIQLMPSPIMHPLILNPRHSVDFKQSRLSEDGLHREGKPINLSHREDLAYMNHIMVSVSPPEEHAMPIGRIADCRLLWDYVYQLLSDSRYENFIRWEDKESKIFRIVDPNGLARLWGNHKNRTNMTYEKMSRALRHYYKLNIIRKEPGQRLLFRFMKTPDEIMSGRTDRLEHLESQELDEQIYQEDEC
Chain of ETV5 (P41161 whole entry): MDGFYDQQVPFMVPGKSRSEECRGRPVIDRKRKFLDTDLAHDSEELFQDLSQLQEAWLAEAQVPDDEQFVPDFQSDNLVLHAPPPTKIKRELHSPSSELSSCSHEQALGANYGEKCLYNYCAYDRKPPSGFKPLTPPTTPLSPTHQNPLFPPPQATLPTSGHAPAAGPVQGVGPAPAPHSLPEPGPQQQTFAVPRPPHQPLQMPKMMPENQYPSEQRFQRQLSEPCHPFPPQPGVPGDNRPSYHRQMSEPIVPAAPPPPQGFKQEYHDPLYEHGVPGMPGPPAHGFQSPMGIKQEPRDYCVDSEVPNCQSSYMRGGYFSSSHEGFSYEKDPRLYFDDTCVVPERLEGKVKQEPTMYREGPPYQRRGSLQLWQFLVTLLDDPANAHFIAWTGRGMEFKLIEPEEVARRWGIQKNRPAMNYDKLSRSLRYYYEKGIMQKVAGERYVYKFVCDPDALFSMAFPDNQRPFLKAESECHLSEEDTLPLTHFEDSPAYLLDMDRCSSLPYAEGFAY
Chain of HSF1 (Q00613 whole entry): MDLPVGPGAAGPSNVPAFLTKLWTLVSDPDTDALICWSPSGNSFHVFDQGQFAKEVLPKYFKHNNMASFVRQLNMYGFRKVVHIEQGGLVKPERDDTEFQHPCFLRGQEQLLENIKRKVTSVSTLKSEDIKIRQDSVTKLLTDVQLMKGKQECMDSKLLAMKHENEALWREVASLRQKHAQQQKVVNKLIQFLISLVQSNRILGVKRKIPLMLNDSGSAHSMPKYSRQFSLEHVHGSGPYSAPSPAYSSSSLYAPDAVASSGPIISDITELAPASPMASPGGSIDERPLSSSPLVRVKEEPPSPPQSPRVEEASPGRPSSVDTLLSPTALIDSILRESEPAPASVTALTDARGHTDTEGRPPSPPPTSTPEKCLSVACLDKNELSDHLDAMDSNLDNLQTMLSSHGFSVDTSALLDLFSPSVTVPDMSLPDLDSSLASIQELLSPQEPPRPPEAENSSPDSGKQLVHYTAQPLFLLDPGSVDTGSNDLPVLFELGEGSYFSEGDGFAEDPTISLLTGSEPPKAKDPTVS
Chain of CRX (O43186 whole entry): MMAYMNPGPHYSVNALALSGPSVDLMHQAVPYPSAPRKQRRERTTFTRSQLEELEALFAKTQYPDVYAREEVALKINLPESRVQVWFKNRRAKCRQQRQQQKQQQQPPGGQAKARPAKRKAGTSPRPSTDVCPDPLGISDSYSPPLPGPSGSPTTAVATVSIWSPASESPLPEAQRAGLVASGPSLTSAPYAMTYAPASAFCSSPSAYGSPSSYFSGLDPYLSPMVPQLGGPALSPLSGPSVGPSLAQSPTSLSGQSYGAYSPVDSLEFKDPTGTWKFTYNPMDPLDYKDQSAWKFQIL

For TGTATC, the binding signal (FEV) was 1.41 fold enrichment (6-mer frequency, TF over GST control), the binding signal (ETV5) was 1.4 fold enrichment (6-mer frequency, TF over GST control) and the binding signal (HSF1) was 1.16 fold enrichment (6-mer frequency, TF over GST control). For the same sequence, the binding signal (SPIC) was 1.46 fold enrichment (6-mer frequency, TF over GST control), the binding signal (ELF4) was 1.44 fold enrichment (6-mer frequency, TF over GST control) and the binding signal (ELK4) was 1.46 fold enrichment (6-mer frequency, TF over GST control). The binding signal (ETV2) was 1.36 fold enrichment (6-mer frequency, TF over GST control), the binding signal (ELF3) was 1.41 fold enrichment (6-mer frequency, TF over GST control) and the binding signal (CRX) was 1.15 fold enrichment (6-mer frequency, TF over GST control). For the same sequence, the binding signal (ETV1) was 1.37 fold enrichment (6-mer frequency, TF over GST control), the binding signal (ERF) was 1.39 fold enrichment (6-mer frequency, TF over GST control) and the binding signal (ETV3L) was 1.28 fold enrichment (6-mer frequency, TF over GST control). The binding signal (ETS2) was 1.42 fold enrichment (6-mer frequency, TF over GST control), the binding signal (SPDEF) was 1.89 fold enrichment (6-mer frequency, TF over GST control) and the binding signal (ETV7) was 1.31 fold enrichment (6-mer frequency, TF over GST control). The binding signal (ELF5) was 1.51 fold enrichment (6-mer frequency, TF over GST control), the binding signal (ETV3) was 1.54 fold enrichment (6-mer frequency, TF over GST control) and the binding signal (ETV6) was 1.36 fold enrichment (6-mer frequency, TF over GST control).
